PubChem BioAssay (NCATS)
Results filed as inconclusive are left out. A call without a number means that no potency is given here. Active and inactive are the calls of the source. Unless noted, calls follow the shape of the full dose curve.

Legend:
[1] = Primary qHTS for Huh7 cytotoxicity: counterscreen for inhibitors of MERS-S pseudotyped particle cell entry (AID 1479147); conditions: outcome: dose series up to 57.1 µM unless noted
[2] = Primary qHTS for inhibitors of MERS-S pseudo-typed particle cell entry (AID 1479149); conditions: outcome: dose series up to 57.1 µM unless noted; also: nearly all actives have a fitted effect of over 60% in size
[3] = Primary qHTS for Vero E6 cytotoxicity: counterscreen for inhibitors of SARS-S pseudo-typed particle cell entry (AID 1479150); conditions: outcome: dose series up to 57.1 µM unless noted
[4] = Cytotoxicity counterscreen for inhibitors of SARS-CoV-2 cell entry (AID 1645845); conditions: outcome: dose series up to 57.1 µM unless noted; also: nearly all actives have a fitted effect of over 50% in size
How it was run: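 48 h compound treatment (after 1 h preincubation), HEK293-ACE2 cells, 37 C/5% CO2; ATP luminescence endpoint; normalized to cell wells and media blanks.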

[5] = Primary qHTS to identify inhibitors of SARS-CoV-2 cell entry (AID 1645846); conditions: SARS-CoV-2 pseudovirus cell entry assay, luminescence; also: nearly all actives have a fitted effect of over 45% in size
How it was run: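 HEK293 cells stably expressing human ACE2, pre-treated 1 h with compound, then infected with MLV particles pseudotyped with Wuhan-Hu-1 spike (C-terminal 19-aa truncation). Luciferase luminescence after 48 h at 37 °C, normalised to spike PP and bald PP.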

[6] = target: Glutathione peroxidase 1 (Homo sapiens) (UniProt P07203); experiment: Primary qHTS Assay for Inhibitors of Recombinant Selenoprotein Glutathione Peroxidase 1 (GPX1) (AID 1845191; active = well fitted inhibition curve with a large enough effect; also: nearly all actives have a fitted effect of over 65% in size)
Glutathione peroxidase 1 (Homo sapiens), sequence (P07203 whole entry, looked up): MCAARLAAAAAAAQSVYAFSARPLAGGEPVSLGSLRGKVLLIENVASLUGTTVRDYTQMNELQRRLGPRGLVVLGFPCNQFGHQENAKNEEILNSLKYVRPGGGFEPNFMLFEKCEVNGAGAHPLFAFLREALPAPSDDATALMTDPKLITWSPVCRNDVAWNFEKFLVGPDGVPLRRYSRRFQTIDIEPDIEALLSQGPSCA
How it was run: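 10 nM GPX1 + cpd, 30 min RT; start w/ 1 mM GSH, 0.5 mM cumene hydroperoxide, 0.5 mM NADPH, 100 nM GR, 0.01% BSA; buffer 50 mM Tris-HCl pH 7.5, 2 mM EDTA, 150 mM NaCl; Fl 340/450, 0 & 15 min.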

[7] = target: Phospholipid hydroperoxide glutathione peroxidase GPX4 (Homo sapiens) (UniProt P36969); experiment: Primary qHTS Assay for Inhibitors of Recombinant Selenoprotein Glutathione Peroxidase 4 (GPX4) (AID 1845192; active = well fitted inhibition curve with a large enough effect; also: nearly all actives have a fitted effect of over 65% in size)
Phospholipid hydroperoxide glutathione peroxidase GPX4 (Homo sapiens), sequence (P36969 whole entry, looked up): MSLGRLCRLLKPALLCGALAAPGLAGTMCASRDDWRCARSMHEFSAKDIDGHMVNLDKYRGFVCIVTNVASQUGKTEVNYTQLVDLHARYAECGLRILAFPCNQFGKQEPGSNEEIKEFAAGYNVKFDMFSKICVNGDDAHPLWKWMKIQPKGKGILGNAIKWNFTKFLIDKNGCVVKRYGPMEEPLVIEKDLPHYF
How it was run: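 NADPH consumption, followed by fluorescence at 340/450 nm between 0 and 15 min, reports GPX4 activity via coupled glutathione reductase (100 nM). Enzyme 200 nM was pre-exposed to compound 30 min; 0.5 mM cumene hydroperoxide and 1 mM GSH served as substrates.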

[8] = activity change, negative = inhibition: at 57.1 µM (top of the series) unless noted, outcome: at 57.1 µM (top of the series) unless noted

CC(C)N[C@@H]1CCn2c(=O)[nH]c3cccc(c32)[C@H]1O
Potency [1]: inactive
Potency [2]: inactive
Potency [3]: inactive
Potency [4]: inactive
Potency [5, 8]: inactive
Potency [6]: inactive
Potency [7]: inactive

CCC[C@@H]1C[C@@H](C(=O)N[C@@H](C2O[C@H](SC)[C@H](O)[C@@H](O)[C@H]2O)[C@H](C)Cl)N(C)C1 (some centres undefined)
Potency [1]: inactive
Potency [2]: inactive
Potency [3]: inactive
Potency [4]: inactive
Potency [5, 8]: inactive

CCC(C)(C)OC(=O)N[C@@H](Cc1c[nH]c2ccccc12)C(=O)N[C@@H](CCSC)C(=O)N[C@@H](CC(=O)O)C(=O)N[C@@H](Cc1ccccc1)C(N)=O
Potency [1]: inactive
Potency [2]: inactive
Potency [3]: inactive
Potency [4]: inactive
activity change, negative = inhibition [5, 8]: -23%

CN1CC(O)c2cc(N=NC(=N)N)c(O)cc21 (centres undefined)
Potency [1]: inactive
Potency [2]: inactive
Potency [3]: inactive
Potency [4]: inactive
activity change, negative = inhibition [5, 8]: -23.2%

CN1CCN(C2=Nc3ccccc3Cc3ccccc32)CC1
Potency [1]: inactive
Potency [2]: inactive
Potency [3]: inactive
Potency [4]: inactive
activity change, negative = inhibition [5, 8]: -23.9%

CCOc1cc(C(CS(C)(=O)=O)N2C(=O)c3cccc(NC(C)=O)c3C2=O)ccc1OC (centres undefined)
Potency [1]: inactive
Potency [2]: inactive
Potency [3]: inactive
Potency [4]: inactive
activity change, negative = inhibition [5, 8]: -21.8%

CCCCCCCCCC(=O)OC1CC[C@H]2[C@@H]3CCC4=CC(=O)CC[C@@H]4[C@H]3CC[C@]12C (some centres undefined)
Potency [1]: inactive
Potency [2]: inactive
Potency [3]: inactive
Potency [4]: inactive
activity change, negative = inhibition [5, 8]: 0.678%
Potency [6]: inactive

C[C@H]1CNCCCN1S(=O)(=O)c1cccc2cncc(F)c12
Potency [1]: inactive
Potency [2]: inactive
Potency [3]: inactive
Potency [4]: inactive
activity change, negative = inhibition ([5]; at 27.1 µM (top of the series)): -27.6%
activity change, negative = inhibition ([5]; at 57.1 µM (top of the series)): -12.6%

O=C(OC[C@H]1O[C@@H](OC(=O)c2cc(O)c(O)c(O)c2)[C@H](O)[C@@H](OC(=O)c2cc(O)c(O)c(O)c2)[C@@H]1O)c1cc(O)c(O)c(O)c1
Potency [1]: inactive
Potency [2]: inactive
Potency [3]: inactive
Potency [4]: inactive
activity change, negative = inhibition [5, 8]: -1.77%

CO/N=C(/C(=O)N[C@@H]1C(=O)N2C(C(=O)O)=C(CSC(=O)c3ccco3)CS[C@H]12)c1csc(N)n1
Potency [1]: inactive
Potency [2]: inactive
Potency [3]: inactive
Potency [4]: inactive
activity change, negative = inhibition [5, 8]: -26.3%

COc1c(O)cc2c(c1O)[C@H]1O[C@@H](CO)[C@H](O)[C@@H](O)[C@@H]1OC2=O
Potency [1]: inactive
Potency [2]: inactive
Potency [3]: inactive
Potency [4]: inactive
activity change, negative = inhibition [5, 8]: -14.9%
